12-LOX inh = Primary qHTS assay for inhibitors of human arachidonate 12S-lipoxygenase (ALOX12): Round 2. Polyunsaturated fatty acid lipoxygenase ALOX12 (Homo sapiens), P18054. purified 12hLO, xylenol orange hydroperoxide absorbance. Potency, µM (highest dose often 108 µM), hits mostly inhibitors. 580,000 tested, 1.1% active
Target sequence (P18054 whole entry, looked up): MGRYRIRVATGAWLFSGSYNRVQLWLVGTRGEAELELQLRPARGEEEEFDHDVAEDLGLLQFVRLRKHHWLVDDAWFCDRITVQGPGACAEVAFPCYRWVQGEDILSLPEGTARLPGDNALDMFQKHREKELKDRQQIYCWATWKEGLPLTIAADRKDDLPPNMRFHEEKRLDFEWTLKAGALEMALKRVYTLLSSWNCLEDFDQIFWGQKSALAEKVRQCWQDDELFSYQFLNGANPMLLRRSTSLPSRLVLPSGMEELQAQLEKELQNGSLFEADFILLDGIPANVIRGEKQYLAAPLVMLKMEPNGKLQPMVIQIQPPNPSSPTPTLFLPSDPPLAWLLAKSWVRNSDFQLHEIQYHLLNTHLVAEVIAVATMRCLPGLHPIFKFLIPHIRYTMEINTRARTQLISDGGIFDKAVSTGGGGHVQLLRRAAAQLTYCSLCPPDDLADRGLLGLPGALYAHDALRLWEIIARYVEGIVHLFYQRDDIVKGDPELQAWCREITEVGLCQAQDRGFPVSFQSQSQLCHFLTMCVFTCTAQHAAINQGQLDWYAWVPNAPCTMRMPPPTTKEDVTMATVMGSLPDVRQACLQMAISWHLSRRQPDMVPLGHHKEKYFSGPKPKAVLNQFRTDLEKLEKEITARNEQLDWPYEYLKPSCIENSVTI
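Hydroperoxide product was detected by ferrous iron/xylenol orange as the 573 to 405 nm absorbance ratio. Arachidonic acid at 40 uM (final) was turned over for 30 min at room temperature by 150 nM human 12hLO, pH 7.0 Hepes buffer, after 15 min compound preincubation.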
IL-1B inflam inh = qHTS for Inhibitors of Inflammasome Signaling: IL-1-beta AlphaLISA Primary Screen; THP-1 LPS/ATP IL-1B secretion, AlphaLISA, 16 h; hits give low values; activity change, % at 57.5 µM; 360,000 tested, 4.7% active; AID 743279, 2014; in the data active = activity change below about -50%; inconclusive = mostly about -30% to -49%
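Secreted IL-1B measured by AlphaLISA bead assay after 16 h compound exposure of THP-1 cells; compounds (final up to 57.5 uM) added 1 h before LPS (250 ng/mL) and ATP (1.25 mM) stimulation; lower signal means less secretion.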
HT1080 IDH1KD tx = qHTS for induction of synthetic lethality in tumor cells producing 2HG: qHTS for the HT-1080-IDH1KD cell line. HT-1080 IDH1 knockdown viability, ATP luminescence, 48 h. Potency, µM (doses to about 46.1 µM), most hits filed as cytotoxic. 360,000 tested, 2% active
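Using the IDH1-knockdown HT-1080 line run in the same batch and compound series as the NT line, viability after 48 h at 37 °C was determined by CellTiter-Glo luminescence and expressed as % activity.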
DT40 TDP1 CPT = qHTS for Inhibitors of human tyrosyl-DNA phosphodiesterase 1 (TDP1): qHTS in cells in presence of CPT; chicken DT40 Tdp1-/-;hTDP1 cells + 20 nM CPT, ATP luminescence, 48 h; Potency, µM (doses to about 46.2 µM), actives largely listed as inhibitors; 420,000 tested, 12% active; also: nearly all actives have a fitted effect of over 55% in size
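Chicken DT40 Tdp1-/- cells stably complemented with human TDP1 were seeded at 400 cells/well in medium containing 20 nM camptothecin, exposed to pin-transferred compounds, and grown at 37 °C for at least 48 hr. Viability was read as ATP luminescence.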
TDP1 cell noCPT = qHTS for Inhibitors of human tyrosyl-DNA phosphodiesterase 1 (TDP1): qHTS in cells in absence of CPT; Potency, µM (doses to about 46.2 µM), hits mostly inhibitors; 420,000 tested, 15% active; DT40 Tdp1-/- hTDP1 cells, no CPT, ATP luminescence, 48 h; also: nearly all actives have a fitted effect of over 55% in size
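A cellular qHTS used chicken DT40 cells lacking endogenous Tdp1 but carrying stably transfected human TDP1. Compounds were applied without camptothecin, and cell growth kinetics were judged by ATP-dependent luminescence after ≥48 hr.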
HT1080NT lethal = qHTS for induction of synthetic lethality in tumor cells producing 2HG: qHTS for the HT-1080-NT fibrosarcoma cell line; HT-1080-NT fibrosarcoma viability, CellTiter-Glo ATP luminescence, 48 h; Potency, µM (top dose mostly 46.1 µM), actives largely listed as cytotoxic; 360,000 tested, 1.6% active; AID 686970, 2013;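 also: NT is the 2HG producing partner of a matched IDH1 knockdown line; nearly all actives have a fitted effect of over 55% in size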
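Viability of the 2HG-overproducing fibrosarcoma line after 48 hours of compound exposure at 37 degrees C was determined by luminescence with CellTiter-Glo, and concentration-effect curves were then fitted and categorized.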
Of the large screens only hits and unclear results are named; the others gave an inactive call. This is one part of a sample in which hits are shown more often than they occur. Unless noted, calls follow the shape of the dose curve; as a rule, active = well fitted curve in the direction sought with a large enough effect; inconclusive = small, poorly fitted or top-dose-only effect, or another doubt; inactive = no such curve, though single readings can be large; an effect the other way counts as inactive or inconclusive.

Cc1ccc(Cn2c(=O)n(CCCCC(=O)NCc3ccccc3Cl)c(=O)c3ccccc32)cc1	DT40 TDP1 CPT 4.6µM, TDP1 cell noCPT 5.2µM (no result: IL-1B inflam inh, HT1080 IDH1KD tx, HT1080NT lethal)
O=[N+]([O-])c1ccc(C[n+]2c(-c3ccccc3)cc(-c3ccccc3)cc2-c2ccccc2)cc1	IL-1B inflam inh inconclusive, DT40 TDP1 CPT 2.6µM, TDP1 cell noCPT 2.3µM
Cc1cc(-c2nnn(CCCOC(C)(C)C)c2C)ccc1-c1cn(CCCOC(C)(C)C)nn1	DT40 TDP1 CPT 8.2µM, TDP1 cell noCPT 6.5µM
CCN(CC)c1ccc(N=Cc2c(O)n(-c3ccc(Cl)cc3)c(=O)[nH]c2=O)cc1	DT40 TDP1 CPT 21µM, TDP1 cell noCPT inconclusive
CCOC(=O)c1cnc(N2CC2)nc1N	DT40 TDP1 CPT 0.461µM, TDP1 cell noCPT 0.92µM
COc1ccc(Cn2c(O)c(C=Nc3c(C)n(C)n(-c4ccccc4)c3=O)c(=O)[nH]c2=O)cc1	DT40 TDP1 CPT inconclusive
CN1CCN2C(=O)N(C3CCOCC3)C[C@H]2C1	none (no result: IL-1B inflam inh, HT1080 IDH1KD tx, DT40 TDP1 CPT, TDP1 cell noCPT, HT1080NT lethal)
O=[N+]([O-])/C=C\c1ccc2c(c1)OCO2	12-LOX inh 11µM (no result: IL-1B inflam inh, HT1080 IDH1KD tx, DT40 TDP1 CPT, TDP1 cell noCPT, HT1080NT lethal)
CCC1(O)C(=O)OCc2c1cc1n(c2=O)Cc2cc3c(N)cccc3nc2-1 (stereo not drawn)	IL-1B inflam inh -97, HT1080 IDH1KD tx 0.65µM, DT40 TDP1 CPT 0.21µM, TDP1 cell noCPT 0.052µM, HT1080NT lethal 1.6µM
Cc1nc(-c2ccc(N(C)C)cc2)cc([C@H]2CN3CC[C@H]2C[C@@H]3CNCc2cccc(C#N)c2)n1	none (no result: IL-1B inflam inh, HT1080 IDH1KD tx, DT40 TDP1 CPT, TDP1 cell noCPT, HT1080NT lethal)
COc1cc(C)cc(CN2CC=C(c3ccccc3)CC2)c1O	DT40 TDP1 CPT 16µM, TDP1 cell noCPT inconclusive
O=[N+]([O-])c1ccc(CNCCc2ccccc2)cc1	12-LOX inh inconclusive, TDP1 cell noCPT inconclusive
O=C(OC1Cc2c(O)cc(O)cc2OC1c1cc(O)c(O)c(O)c1)c1cc(O)c(O)c(O)c1 (stereo not drawn)	TDP1 cell noCPT inconclusive (no result: 12-LOX inh, IL-1B inflam inh, HT1080 IDH1KD tx, HT1080NT lethal)
Cc1c(N=Cc2c(O)n(Cc3ccccc3)c(=O)[nH]c2=O)c(=O)n(-c2ccccc2)n1C	IL-1B inflam inh -71.6
Cc1c(N=Nc2c(O)n(Cc3ccccc3)c(=O)[nH]c2=O)c(=O)n(-c2ccccc2)n1C	HT1080 IDH1KD tx inconclusive, DT40 TDP1 CPT 16.4µM, TDP1 cell noCPT 11.6µM
Cc1ccc([C@H]2N[C@]3(CCCN(Cc4ccc(C(F)(F)F)cc4)C3=O)[C@H]3C(=O)N(Cc4ccccc4)C(=O)[C@@H]23)cc1	12-LOX inh inconclusive, IL-1B inflam inh -70.4, DT40 TDP1 CPT 23.1µM, TDP1 cell noCPT inconclusive
COc1ccc2ccc(O)c(CN3CC=C(c4ccccc4)CC3)c2c1	12-LOX inh inconclusive, DT40 TDP1 CPT inconclusive, TDP1 cell noCPT 18µM
O=[N+]([O-])c1ccc(S(=O)(=O)N2CCn3cccc3C2c2ccccc2F)cc1 (stereo not drawn)	12-LOX inh inconclusive, DT40 TDP1 CPT inconclusive, TDP1 cell noCPT 16µM (no result: IL-1B inflam inh, HT1080 IDH1KD tx, HT1080NT lethal)
O=C1C(=Cc2cn(-c3ccccc3)nc2-c2ccc(OCc3ccc(Cl)cc3)cc2)SC(=S)N1CCS(=O)(=O)O	IL-1B inflam inh inconclusive, DT40 TDP1 CPT inconclusive, TDP1 cell noCPT inconclusive, HT1080NT lethal inconclusive
CCCN1CCN(Cc2cc(C(C)=O)ccc2OC)CC1	none (no result: IL-1B inflam inh, HT1080 IDH1KD tx, DT40 TDP1 CPT, TDP1 cell noCPT, HT1080NT lethal)
COC(=O)c1ccc(NC(=O)N2[C@H]3CC[C@@H]2c2cnc(C)nc2C3)cc1	none (no result: IL-1B inflam inh, HT1080 IDH1KD tx, DT40 TDP1 CPT, TDP1 cell noCPT, HT1080NT lethal)
Cc1oc(-c2cccs2)nc1CC(=O)N1CCN(CC(=O)N2CCCCC2)CC1	none (no result: IL-1B inflam inh, HT1080 IDH1KD tx, DT40 TDP1 CPT, TDP1 cell noCPT, HT1080NT lethal)
CC(=O)c1ccc2c(c1)OCO2	12-LOX inh inconclusive

Source: PubChem (National Center for Advancing Translational Sciences (NCATS))
